Screening results as filed in PubChem BioAssay.
Sampled rows, rich in hits. Any-hit rate of the full collection: about 4%.
Rv3671c inh = inhibits the M. tuberculosis serine protease Rv3671c | 320,000 compounds, 0.048% hits | AID 2606 | P9WHR9 | inhibition, % at 5.96 µM; in the data active means inhibition above about 38%;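 further: extracellular domain of Rv3671c used as enzyme; 0% = enzyme with DMSO and 100% = no enzyme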
Target sequence (P9WHR9 whole entry, looked up, the tested form may be a part): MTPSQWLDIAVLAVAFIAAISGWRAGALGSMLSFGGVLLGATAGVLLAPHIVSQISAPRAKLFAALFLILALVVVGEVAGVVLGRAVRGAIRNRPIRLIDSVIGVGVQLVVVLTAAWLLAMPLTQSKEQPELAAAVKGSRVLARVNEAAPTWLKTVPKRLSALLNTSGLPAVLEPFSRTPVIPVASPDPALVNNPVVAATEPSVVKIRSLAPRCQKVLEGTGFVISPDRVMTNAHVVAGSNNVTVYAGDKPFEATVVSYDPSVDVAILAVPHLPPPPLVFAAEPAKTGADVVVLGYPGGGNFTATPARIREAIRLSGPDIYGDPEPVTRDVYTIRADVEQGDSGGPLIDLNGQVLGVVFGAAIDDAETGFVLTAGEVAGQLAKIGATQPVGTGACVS
Mtb FBA inh = inhibits M. tuberculosis FBA enzyme | P9WQA3 | purified M. tuberculosis FBA, fluorescence read-out | inhibition, % at 1 µM | 360,000 compounds, 2.3% hits | AID 588726; in the data active means inhibition above about 27%;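 further: 0% = vehicle and 100% = reference inhibitor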
UGM FP inh = blocks M. tuberculosis UGM enzyme | P9WIQ1 | purified UGM, fluorescence polarization probe displacement | inhibition, % at 10 µM | 320,000 compounds, 0.06% hits | AID 504406; in the data active means inhibition above about 10%, passing the limit was not always enough
GDH-TPI counter = GDH-TPI coupled enzyme inhibition counter-screen; GDH-TPI coupled enzyme counterscreen, NADH absorbance; inhibition, % at 4.8 µM; 360,000 compounds, 1.2% hits; AID 588335; in the data active means inhibition above about 30%;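 further: 0% = DMSO wells and 100% = wells lacking the enzyme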
RecA splice inh = Mtb RecA intein splicing inhibition. P9WHJ3. cell-free RecA intein splicing, fluorescence. inhibition, % (test concentration not listed). 290,000 compounds, 0.75% hits; in the data active means inhibition above about 30%;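 further: 0% = vehicle wells and 100% = reference inhibitor control wells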
Mtb betalactam = beta-lactam sensitization of Mtb H37Rv | 330,000 compounds, 0.27% hits | inhibition, % at 25 µM | AID 434955 | M. tuberculosis H37Rv growth with meropenem, percent inhibition; call rule not given here;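 further: growth measured after seven days incubation then overnight dye step; 0% = bacteria only wells and 100% = bacteria with antibiotic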
The depositor's hits bear a star; i = inactive; nt = no result shown; + = active, no number.

SMILES	Rv3671c inh	Mtb FBA inh	UGM FP inh	GDH-TPI counter	RecA splice inh	Mtb betalactam
Cc1ccc(S(=O)(=O)/N=C2/C=C(Sc3ncn[nH]3)C(=O)c3ccccc32)c(C)c1	-181	nt	0	nt	nt	9
Cc1ccccc1SCC(=O)NCC1(N2CCCCC2)CCCCC1	nt	4	nt	4	nt	nt
COc1ccc(-c2ccc3oc(-c4ccc(OC)cc4)c(C#CC4(O)CCCCC4)c3c2)cc1	-37	14	2	44*	2	73
Cc1c(C(=O)NCC2CCCO2)oc2ccc3c(c12)C(=O)CC(C)(C)O3 (stereo not given)	-1	17	0	19	1	27
O=C(CN1CCN(C(=O)c2cccc(-n3cnnn3)c2)CC1)Nc1ccccc1Cl	-7	0	0	-1	nt	-6
COc1cccc(-c2cc(C(=O)Nc3nc4ccccc4s3)c3ccccc3n2)c1	-82	4	0	33*	22	99
Oc1c(C(Nc2nccs2)c2ccc(C(F)(F)F)cc2)ccc2cccnc12 (stereo not given)	nt	124*	nt	8	5	nt
COc1ccccc1NC(=O)c1cc(N)cc(C(=O)Nc2ccccc2OC)c1	-4	0	-3	7	0	-3
c1ccc(-c2nnsc2-c2ncc[nH]2)cc1	-5	1	-2	6	-1	10
C=COC(=O)c1sc2nc(C)cc(C)c2c1N	4	134*	4	1	-20	3
CC(=O)c1ccc(N2CCN(S(=O)(=O)c3c(C(=O)N4CCCC4)c(C)n(C)c3C)CC2)cc1	2	1	-2	40*	-1	7
COc1cc(/C=N/NC(=O)c2ccoc2C)cc(OC)c1OC	4	5	0	14	0	20
O=S(=O)(c1ccc(F)cc1)c1snnc1-c1ccccc1	-5	1	-2	-3	69*	72
CCC(=O)Nc1ccc(C(=O)N/N=C/c2ccc([N+](=O)[O-])cc2)cc1	-3	-2	nt	51*	8	11
Cn1c(=O)c2cc(NC(=O)OCCF)ccc2n1Cc1cccc(C(F)(F)F)c1	nt	183*	nt	5	nt	nt
COc1ccccc1-c1c(C)oc2c(CN3CCN(CCO)CC3)c(O)ccc2c1=O	nt	176*	nt	14	-2	nt
CCOC(=O)Cc1csc(NC(=O)/C=C/c2ccco2)n1	-5	-3	2	75*	0	-8
Nc1nn2c(-c3ccccc3)cc(=O)[nH]c2c1N=Nc1ccc(Br)cc1	nt	-11	nt	9	nt	nt
CCc1ccc2c(c1)C(c1ccc([N+](=O)[O-])cc1)=NNC(c1ccc(Br)cc1)=N2	-10	-4	52*	1	1	60
Cc1ccc(S(=O)(=O)NN2C(=O)c3ccccc3NC2c2ccccc2)cc1 (stereo not given)	-1	20	0	4	0	1
COc1ccc(/C=C2/N=C(c3cccs3)OC2=O)cc1OC(C)C	-2	5	3	0	-6	100
COc1cc(C(=O)NCCC(=O)N2CCC3(CC2)NCCc2[nH]cnc23)cc(OC)c1OC	-9	6	1	-1	0	7
CC(C)c1ccc(NC(=O)c2ccc(-c3ccnn3C)c3ccoc23)cc1	nt	-2	nt	8	nt	nt
COc1ccccc1NC(=O)C(C)OC(=O)Cc1ccsc1 (stereo not given)	nt	-2	nt	6	nt	nt
C#CCn1cc(/C=N/NC(=O)c2cc3ccccc3o2)c2ccccc21	11	4	5	32*	5	0
SMILES	Rv3671c inh	Mtb FBA inh	UGM FP inh	GDH-TPI counter	RecA splice inh	Mtb betalactam
CCCC(=O)Nc1ccc2nn(-c3ccc(OC)cc3)nc2c1	-11	+	3	25	5	18
O=C(CC1CCCC1)N1CCN(S(=O)(=O)c2cccc(F)c2)CC1	nt	1	nt	-8	nt	nt
C=Cc1ccc(Cn2c(C)c(C(=O)NCc3ccccc3C(F)(F)F)sc2=O)cc1	nt	-1	nt	4	nt	nt
Cc1cc(=O)oc2c(C)c(OC(C)C(=O)NCC(O)c3ccccc3)ccc12 (stereo not given)	-1	20	2	9	-1	2
O=C(NNC(=O)C1CC1)c1cc(=O)[nH]c2ccccc12	3	7	2	17	nt	-11
CCOC(=O)C1=C(C)NC(C)=C(C(=O)OCC)C1c1ccc(OC)c(OC)c1	nt	7	nt	6	nt	nt
CCOC(=O)Nc1ccc2c(COC(=O)C(NS(=O)(=O)c3ccc(Cl)cc3)C(C)O)cc(=O)oc2c1 (stereo not given)	-7	+	1	27	nt	-12
